Laboratory results reported in publication PMC7819943, “Rice protein-binding microarrays: a tool to detect cis-acting elements near promoter regions in rice”.
In all, about 68,000 sequences were measured (“fluorescence intensity (a.u.)”: median about 9,100, highest 2% from about 16,000 on). The sample as a whole holds a higher share of the highest values than the screen did.

The sequences below were run against OsWRKY34 (Oryza sativa, UniProt Q0JBA9 1-250) (assay: protein-binding microarray (RPBM); PBS, 2% BSA, 51.3 ng/ul salmon testes DNA, 50 uM zinc acetate, 200 nM TF, 25 C, 1 h; high values mean tight binding). Settings: protein: recombinant; tags: N-terminal polyhistidine and DsRed monomer fusion (pET32a); label: CyDye5-dUTP incorporated in the synthesized complementary strand; 3' TTTTT single-stranded linker to array surface; dsDNA, one strand shown.
OsWRKY34, sequence (Q0JBA9 entry or part of it): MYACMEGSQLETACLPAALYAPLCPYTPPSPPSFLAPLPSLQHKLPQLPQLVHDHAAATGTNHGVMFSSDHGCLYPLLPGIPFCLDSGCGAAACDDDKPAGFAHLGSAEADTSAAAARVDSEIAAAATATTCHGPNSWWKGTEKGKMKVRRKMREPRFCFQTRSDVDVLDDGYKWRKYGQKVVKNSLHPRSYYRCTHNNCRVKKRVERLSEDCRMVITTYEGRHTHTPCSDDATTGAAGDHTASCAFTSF
Summary of the method: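 Transcription factors were each fused at the N-terminus to a polyhistidine tag plus DsRed and expressed in E. coli BL21-CodonPlus before Ni–NTA purification. Binding to a double-stranded custom Agilent array was carried out with 200 nM protein at 25 °C for 1 h in PBS, 2% BSA, salmon testes DNA and 50 µM zinc acetate. The binding signal is per-feature fluorescence intensity, in arbitrary units, on an Axon 4000B scanner.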

Sequence | binding signal
GCCGAGCCGCGTCCCTTTTTCCCATCGCCCACGCAGCGAGCGGAGTCACCTAGTGCAG | 8920 fluorescence intensity (a.u.)
TTTGTCAATTGATGTATACATATGTGCTTTGTGTTCCTACCGGAGTCACCTAGTGCAG | 11100 fluorescence intensity (a.u.)
TTCCACAGAGTCAAGTCCACAGAACGTATGCTCCATGTTCCGGAGTCACCTAGTGCAG | 8160 fluorescence intensity (a.u.)
GCGTCGCCTGCCGCCTCCGCTTCCGCTCCACTCCGCTTCGCGGAGTCACCTAGTGCAG | 12000 fluorescence intensity (a.u.)
TTTTTACATCTTAGCCCCTTGCCGCTTTTGCGAATTTTGCCGGAGTCACCTAGTGCAG | 9810 fluorescence intensity (a.u.)
CCATCACCACCTCCCGATCCGCGCGCTTTCTCTCCCGCGCCGGAGTCACCTAGTGCAG | 9090 fluorescence intensity (a.u.)
TGTTTTTGCTTCTCTTCCTTTTGCTGGAGCTTATTGGTTTCGGAGTCACCTAGTGCAG | 10100 fluorescence intensity (a.u.)
CAAACATGTGCTAAAAAGTCAACGGTGTCAACCATTTTGACGGAGTCACCTAGTGCAG | 11600 fluorescence intensity (a.u.)
TCGGTGGGTGGTTGGGGATATTGCAAAAAGTATATAAAAACGGAGTCACCTAGTGCAG | 15800 fluorescence intensity (a.u.)
GAGGTAGTGGTTTAGAGGAGGAGGCGGAGAAGAGGAGGGACGGAGTCACCTAGTGCAG | 9020 fluorescence intensity (a.u.)
CGAGGTTCTTTGCTTCATACTTTTTTTTGGTGTTCTACTTCGGAGTCACCTAGTGCAG | 11200 fluorescence intensity (a.u.)
CCCCGCCGTCCGCGCCGACCGCGACCTGCGCTACGCCGCCCGGAGTCACCTAGTGCAG | 8450 fluorescence intensity (a.u.)
AGCGATACTCTACTGCTACCTTGTCCCAACATGCTGGGCTCGGAGTCACCTAGTGCAG | 8260 fluorescence intensity (a.u.)
TGCTTTCGTTGGGTTGGGGAAGGGGAGGCGTCGCTTGGTCCGGAGTCACCTAGTGCAG | 17100 fluorescence intensity (a.u.)
TACCTCATTCCCTAAATGTTTGACGCCGTTGACTTTTTTACGGAGTCACCTAGTGCAG | 17500 fluorescence intensity (a.u.)
ATTTTATATGATTTCTTACAGACTTTTTTTATCATTTTACCGGAGTCACCTAGTGCAG | 9760 fluorescence intensity (a.u.)
ACGACGAGGAGGCGGTGGTGGTCGTGCGCGGGGAGGAGTCCGGAGTCACCTAGTGCAG | 9310 fluorescence intensity (a.u.)
TCCTTCCCTAAATGTTTGACGCCGTTGACTTTTTTAAACACGGAGTCACCTAGTGCAG | 16600 fluorescence intensity (a.u.)
GTTTCAAAATATTTGACACCGTTGACTTTTTAGTACGTGTCGGAGTCACCTAGTGCAG | 19100 fluorescence intensity (a.u.)
GGTGGCGGGGCATCTCGCCGCCGACGGCTCGAGGAGGAAACGGAGTCACCTAGTGCAG | 18400 fluorescence intensity (a.u.)
GCGGAGGTGGTGTGGGTGGGTGAGTGAGTGAGGAGTGATGCGGAGTCACCTAGTGCAG | 17400 fluorescence intensity (a.u.)
CCTCCGTTTCTAAATATTTAACGCCATTGACTTTTTAGCACGGAGTCACCTAGTGCAG | 9160 fluorescence intensity (a.u.)
ATCACTTTATGCGCACTTTTCTTTGACGCCTTCCACAATTCGGAGTCACCTAGTGCAG | 9560 fluorescence intensity (a.u.)

Sequence | binding signal
TGCGGGATGGCTGGTTGGTGTGCGTGTGCTTCGGTGCGTTCGGAGTCACCTAGTGCAG | 10400 fluorescence intensity (a.u.)
GGATTTTTGACGGGGTTTTGCAACGGACTTGACTTGTTTACGGAGTCACCTAGTGCAG | 8320 fluorescence intensity (a.u.)
GTCTCCATTGCACCCACGTTGGATCCGCCCTTGCACATGGCGGAGTCACCTAGTGCAG | 8470 fluorescence intensity (a.u.)
CGGCGCGGCGGAAGGAGGAGGGGTGGTGGATTCGTAGGGGCGGAGTCACCTAGTGCAG | 14600 fluorescence intensity (a.u.)
TGTTCTGCCAGCCAATCCAGATCGCCCTCGTATGCACGCTCGGAGTCACCTAGTGCAG | 8890 fluorescence intensity (a.u.)
GGGGTGGCGGTGGCGGTGGTGGTGGTGGTGGTGGTGGAGTCGGAGTCACCTAGTGCAG | 41600 fluorescence intensity (a.u.)
CCTTCGACCCGTCCCCTCACAAACGGCCGTTTCCCTCCCGCGGAGTCACCTAGTGCAG | 9230 fluorescence intensity (a.u.)
GCCGTCGCCGTCGCCGTCCTCCTCGTTGTCGTTGTCGTCGCGGAGTCACCTAGTGCAG | 9000 fluorescence intensity (a.u.)
GCGTTGTGGGTGTCTTGTGTTGTACTGCGTAATTCTTAAACGGAGTCACCTAGTGCAG | 15000 fluorescence intensity (a.u.)
GATCAACGAACACTCGTGGGCCGTAGGCGGAGGCGCAAGTCGGAGTCACCTAGTGCAG | 62600 fluorescence intensity (a.u.)
TAATATTAATAAATAAAAAACCAGCGGTCGAACCGTTGACCGGAGTCACCTAGTGCAG | 13000 fluorescence intensity (a.u.)
GGAGGAGGAGGTGGTGGTGGTGGTGAAGCCGCGGAGGTGCCGGAGTCACCTAGTGCAG | 18000 fluorescence intensity (a.u.)
GACCTTTTTTTCTTTTCTTCTTTGTTCTTTGTTGTTCTCTCGGAGTCACCTAGTGCAG | 10700 fluorescence intensity (a.u.)
ATAGATGACGCCGTTAACTTTTTCTCACATGTTTAACCATCGGAGTCACCTAGTGCAG | 10200 fluorescence intensity (a.u.)
AAAATCTCCTACTAGCTCACTTCACAATGGATCAAACAAACGGAGTCACCTAGTGCAG | 8230 fluorescence intensity (a.u.)
CCTGACGTGCTTCACCTCACCTGCTCATTTTTTATTTCCCCGGAGTCACCTAGTGCAG | 17300 fluorescence intensity (a.u.)
GATCGAATCGAATAGAGTACATTCTCTACAGGGGAGGGGACGGAGTCACCTAGTGCAG | 9760 fluorescence intensity (a.u.)
GGCTCGTCGGAGTAGGGGCGCTCGGGGTATGGGGCTCGGCCGGAGTCACCTAGTGCAG | 20400 fluorescence intensity (a.u.)
GGAATCTGGGAGGTGGGTGGGCCCCACGGCGGAGACTCCGCGGAGTCACCTAGTGCAG | 17200 fluorescence intensity (a.u.)
GGGGACGCAGGAGGAGGTGGGTGGGTCGAGCTCGCTTGCGCGGAGTCACCTAGTGCAG | 15400 fluorescence intensity (a.u.)
TGACTTTTTCTCACATGTTTGACCATTCGTCTTATTCAAACGGAGTCACCTAGTGCAG | 10900 ± 914 fluorescence intensity (a.u.)
TAATACACTAGCCCCAATGTTTGTTTGCCTAATCTACTCTCGGAGTCACCTAGTGCAG | 9080 fluorescence intensity (a.u.)
ATCTTTGACGTCGTTGACTTTTAAAAAAATGTTTGACCGTCGGAGTCACCTAGTGCAG | 22300 fluorescence intensity (a.u.)
